USP10 block: blocks human USP10 ubiquitin-rhodamine cleavage; 47,000 tested, 1.1% active; Q14694; inhibition, % at 20 µM; purified USP10, Ub-rhodamine fluorescence, 60 min
USP17 inh: blocks human USP17 ubiquitin-rhodamine cleavage | purified USP17, Ub-rhodamine cleavage fluorescence, 3 h | inhibition, % at 50 µM | 47,000 tested, 6.5% active
USP30 block: human USP30 deubiquitinase inhibition; inhibition, % at 25 µM; 47,000 tested, 5.3% active; AID 1645860; purified USP30, Ub-rhodamine cleavage fluorescence; Q70CQ3
UCHL1 inh: human UCHL1 deubiquitinase inhibition | P09936 | purified UCHL1, Ub-rhodamine cleavage fluorescence | inhibition, % at 20 µM | 47,000 tested, 0.2% active
Target sequence (P09936 whole entry, looked up): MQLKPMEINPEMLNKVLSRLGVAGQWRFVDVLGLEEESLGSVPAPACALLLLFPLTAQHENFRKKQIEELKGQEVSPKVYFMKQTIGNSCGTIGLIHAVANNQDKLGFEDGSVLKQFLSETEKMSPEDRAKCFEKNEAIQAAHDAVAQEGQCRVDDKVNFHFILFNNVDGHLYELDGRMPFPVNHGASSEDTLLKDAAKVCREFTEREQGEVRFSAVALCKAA
USP8 block: human USP8 deubiquitinase inhibition; P40818; purified USP8, Ub-rhodamine cleavage fluorescence, 30 min; inhibition, % at 20 µM; 47,000 tested, 4.2% active
USP7 block: inhibitors of human USP7 deubiquitinase. 47,000 tested, 0.3% active. purified USP7, Ub-rhodamine cleavage fluorescence. inhibition, % at 20 µM
Large screens that a line does not name were inactive. Most compounds without a hit are left out; they make up all but 12% or so of the library. No stated cut-off is given here; in the data, active means inhibition above about 30%; inactive means the rest.

COC(=O)c1ccc(NC(=O)C[n+]2cc(-c3ccc(Cl)cc3)n3c2CCC3)cc1	none
COCCN(C)C(=O)c1nc(-c2cn(-c3ccccc3)cn2)n2ccccc12	none
COc1ccc(CNC(=O)CN(c2ccccc2)S(=O)(=O)c2ccc(F)cc2)cc1OC	none
N#Cc1c(-c2cccnc2)c2c([nH]c1=O)-c1ccccc1CC2	none
CC(C)(C)c1noc(-c2ccc(-n3cnc(C(=O)N4CCOCC4)c3)nc2)n1	none
CCc1cc(=O)n(CC(=O)Nc2ccc3c(c2)OCCO3)c2c1c(C)nn2-c1ccc(C)cc1	USP17 inh 31, USP30 block 32, USP8 block 44
Cc1ccc(-n2nnc(C(=O)Nc3ccc(F)cc3)c2C)cc1C	none
Cc1ccc(-c2cc(C(F)F)n3ncc(C(=O)Nc4ccc(O)cc4)c3n2)cc1	USP10 block 44, USP17 inh 35, USP8 block 60
O=C(CNS(=O)(=O)c1cccs1)N1CCN(Cc2ccc3c(c2)OCO3)CC1	none
CSc1nc(N)c2c(n1)N[C@@H]1OC[C@@H](OC(C)=O)[C@@H](OC(C)=O)[C@@H]1N2C(C)=O	none
Cc1ccnc(-n2c(C)c(C)c3c(=N)n(CCO)cnc32)c1	none
CCCCN1CC(C(=O)Nc2ccc(C(=O)Nc3ccc(Br)c(C)c3)cc2)CC1=O (centres undefined)	USP17 inh 39
Cc1ccc2c(c1)[nH]c1c(=O)n(Cc3cccnc3)cnc12	USP17 inh 31
Cc1nn(-c2ccc(Cl)cc2)c2[nH]c(=O)c(CNc3ccccc3)cc12	USP17 inh 40, USP8 block 80
COc1cccc(NC(=O)Cn2c(COc3ccccc3)nc3ccccc32)c1	USP17 inh 63
COc1ccc(NC(=O)c2cnn(-c3ccc(F)cc3)c2C)cc1	none
COc1ccc(C(=O)N(C)CCc2noc(-c3ccc(Cl)cc3)n2)cc1	none
Cc1ccc(C(=O)O)cc1NC(=O)C(Sc1cccc(NC(=O)c2cccc(Cl)c2)c1)c1ccccc1 (centres undefined)	USP10 block 34, USP17 inh 85, USP30 block 91, USP8 block 40
CCN1CCc2nc(NC(=O)COc3c(Cl)cccc3Cl)sc2C1	USP17 inh 37
Cc1ccc(-c2ncc(C(=O)Nc3ccccc3Br)c(-c3ccncc3)n2)cc1	none
O=c1c2ccccc2ncn1C1CCN(S(=O)(=O)c2ccccc2F)CC1	USP17 inh 51
CCc1ccc(-c2cc3c(=O)n(CC(=O)NCC4CCCN4CC)ncn3n2)cc1 (centres undefined)	none
CC(C)C[C@H](NC(=O)[C@@H](O)[C@H]1OC(=O)C[C@@H]1N)[C@@H]1Cc2cccc(O)c2C(=O)O1	none
Cc1ccc(-c2cc(C(F)F)n3ncc(C(=O)Nc4ccc(Cl)cc4)c3n2)cc1	none
COc1ccccc1NC(=O)Nc1ccc(NC(=O)c2ccccc2O)cc1	USP17 inh 31, USP30 block 59, USP8 block 85
O=C(/C=C/c1cccc([N+](=O)[O-])c1)N1CCc2ccccc21	USP8 block 84.2
Cc1cc(C(=O)COC(=O)c2cc(=O)[nH]c3ccccc23)c(C)n1CC1COc2ccccc2O1 (centres undefined)	none
O=C(c1cc(C2CC2)[nH]n1)N1CCC(Cc2ccccc2)CC1	USP30 block 32
Cc1ccc2nc(CNc3cccc(Cl)c3)cc(=O)n2c1	USP17 inh 30
O=c1c2[nH]c3ccc(F)cc3c2ncn1Cc1cccnc1	USP17 inh 41 (no result: USP30 block)
Cc1cccc(NC(=O)CCc2nnc3c(=O)n(-c4ccc(C)c(C)c4)ccn23)c1	USP8 block 36
O=C(Nc1nc2c(s1)COCC2)c1cc(-c2ccco2)on1	none
COc1cc(OC)c(C(=O)Nc2cc(S(=O)(=O)N3CCCCC3)ccc2C)cc1OC	none
COc1ccc(NC(=O)CSC2=NC3(CCCCC3)Nc3ccccc32)cc1	none
